Inconclusive results are not listed. Active and inactive are the calls of the source. Calls follow the shape of the dose curve; as a rule, active = well fitted activation curve with a large enough effect; inconclusive = small, poorly fitted or top-dose-only effect; inactive = flat fitted curve, though single readings scatter.

This assay is described as follows: Primary redox qHTS assay for identification of artifact compounds. (AID 1845223). The note with it: Amplex Red/HRP redox cycling with DTT, fluorescence; series mostly up to 53.8 µM. Summed up:
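Redox-cycling detection via DTT (250 uM final) oxidation coupled to Amplex Red (25 uM)/HRP (250 mU/mL) in HBSS. 15 min preincubation plus 30 min after DTT, room temperature. Ex/Em 525/598 nm; 4-parameter Hill fit against DMSO and 10 uM DA3003.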
In general terms: Quantitative high-throughput screening tests each substance at several concentrations.
With `OC[C@H]1O[C@H](O[C@]2(CCl)O[C@H](CCl)[C@@H](O)[C@@H]2O)[C@H](O)[C@@H](O)[C@H]1Cl`, the compound was classed as inactive. In the case of `CC(=O)OCC(=O)[C@@]1(O)CC[C@H]2[C@@H]3CCC4=CC(=O)C=C[C@]4(C)[C@H]3[C@@H](O)C[C@@]21C` it was “inactive”. For `CC(C)(C)NC(=O)[C@@H]1CN(Cc2cccnc2)CCN1C[C@@H](O)C[C@@H](Cc1ccccc1)C(=O)N[C@H]1c2ccccc2C[C@H]1O`, the outcome was inactive.

Turning to `Cc1cc2c(cc1CC(=O)c1sccc1S(=O)(=O)Nc1onc(C)c1Cl)OCO2`, the call was inactive. For the compound `COC(=O)C1=C(C)NC(C)=C(C(=O)O[C@@H]2CCCN(Cc3ccccc3)C2)[C@@H]1c1cccc([N+](=O)[O-])c1`, the compound was called inactive. For the compound `COC(=O)CCc1ccc(OCC(O)CNC(C)C)cc1` (stereo not drawn), the call was inactive.

`C#C[C@]1(OC(C)=O)CC[C@H]2[C@@H]3CCC4=C[C@@H](OC(C)=O)CC[C@@H]4[C@H]3CC[C@@]21C`: the outcome was inactive. `O=C(OCCOCCO)c1ccccc1Nc1cccc(C(F)(F)F)c1`: the result was inactive. In the case of `NC(=NCCCCCCN=C(N)/N=C(\N)Nc1ccc(Cl)cc1)/N=C(\N)Nc1ccc(Cl)cc1` it was “inactive”. Consider `Cc1nc2n(c(=O)c1CCN1CCC(c3noc4cc(F)ccc34)CC1)CCC[C@H]2O`, for which the call was inactive. For the compound `O=c1[nH]c(=O)n([C@H]2CCCO2)cc1F`, the outcome was inactive.

For the compound `CCCCS(=O)(=O)N[C@@H](Cc1ccc(OCCCCC2CCNCC2)cc1)C(=O)O`, the compound was called inactive. `COc1ccc(CN2CCN(C(c3ccc(F)cc3)c3ccc(F)cc3)CC2)c(OC)c1OC`: the compound was classed as inactive.

As for `CN(C)CCCOc1nn(Cc2ccccc2)c2ccccc12`, the outcome was inactive. For the compound `Cc1ccccc1C(=O)Nc1ccc(C(=O)N2CCCC(N(C)C)c3ccccc32)cc1` (stereo not drawn), the outcome was inactive. In the case of `CC(=O)O[C@]1(C(C)=O)CC[C@H]2[C@@H]3C[C@H](C)C4=CC(=O)CC[C@]4(C)[C@H]3CC[C@@]21C`, the call was inactive. On to `CC(C)(C)CC(C)(C)c1ccc(OCCOCC[N+](C)(C)Cc2ccccc2)cc1`, for which the compound was called inactive. Consider `CN1C(CCl)Nc2cc(Cl)c(S(N)(=O)=O)cc2S1(=O)=O` (stereo not drawn), for which the outcome was inactive.

`CN1[C@@H]2CC[C@H]1CC(OC(=O)c1c[nH]c3ccccc13)C2` (stereo partly drawn): the compound was classed as inactive.

Regarding `CN1CCN(C(c2ccccc2)c2ccccc2)CC1`, the outcome was inactive.

In the case of `Cc1ccc(C(=O)C(C)CN2CCCCC2)cc1` (stereo not drawn), the outcome was inactive.

Take `Cc1ccc(Nc2c(F)cccc2Cl)c(CC(=O)O)c1`: the result was inactive. As to `Nc1ccn([C@@H]2O[C@H](CO)[C@@H](O)C2(F)F)c(=O)n1`, the compound was called inactive.

The values above are taken from PubChem BioAssay (NCATS).
